A selection: hits, their analogues and other compounds. The true share with any hit is near 0.9%.
PPARg SRC-3 ag: PPARgamma agonists recruiting SRC-3 coactivator, primary screen, biochemical; Peroxisome proliferator-activated receptor gamma (Homo sapiens), P37231; biochemical PPARgamma/SRC-3 coactivator recruitment assay; activation, % at 8 µM; 200,000 tested, 0.26% active; AID 731, 2007; in the data active means activation above about 23%;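 further: 0% = DMSO and 100% = reference agonist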
Target sequence (P37231 whole entry, looked up): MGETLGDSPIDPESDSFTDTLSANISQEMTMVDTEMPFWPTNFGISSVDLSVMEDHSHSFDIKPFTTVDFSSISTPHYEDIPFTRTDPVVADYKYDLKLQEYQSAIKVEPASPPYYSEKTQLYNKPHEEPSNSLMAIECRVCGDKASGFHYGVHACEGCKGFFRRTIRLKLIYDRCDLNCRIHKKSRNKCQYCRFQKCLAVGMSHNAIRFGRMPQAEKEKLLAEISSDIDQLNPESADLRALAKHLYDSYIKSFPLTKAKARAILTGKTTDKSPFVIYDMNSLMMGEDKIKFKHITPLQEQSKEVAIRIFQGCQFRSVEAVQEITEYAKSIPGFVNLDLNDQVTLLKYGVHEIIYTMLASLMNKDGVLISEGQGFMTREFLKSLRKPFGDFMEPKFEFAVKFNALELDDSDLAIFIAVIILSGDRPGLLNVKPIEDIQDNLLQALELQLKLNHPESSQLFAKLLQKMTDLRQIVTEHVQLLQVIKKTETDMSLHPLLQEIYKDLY
SRC3 TRFRET art: TR-FRET detection interference compounds, artefact control for PPARgamma SRC-3 recruitment agonists, biochemical, TR-FRET ratio | TR-FRET artefact counter-screen, PPARgamma/SRC-3 format; stronger effect = higher value | TR-FRET ratio at 8 µM | 99,000 tested, 0.39% active
TR-FRET SRC-2 ct: TR-FRET signal artefacts, primary screen, artefact control for PPARgamma SRC-2 agonist project, biochemical; TR-FRET ratio at 8 µM; TR-FRET artefact counter-screen; stronger effect = higher value; 200,000 tested, 0.4% active; AID 1049, 2008
PPARg SRC1 recr: PPARgamma agonists recruiting SRC-1 coactivator, primary screen, biochemical | Peroxisome proliferator-activated receptor gamma (Homo sapiens), P37231 | PPARgamma-SRC-1 coactivator recruitment biochemical assay | 200,000 tested, 0.41% active | activation, % at 8 µM; in the data active means activation above about 19%;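 further: 0% = DMSO and 100% = reference agonist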
PPARg SRC2 recr: agonists of PPARg-SRC-2 recruitment, primary screen, biochemical, HTS. activation, % at 8 µM. 200,000 tested, 0.34% active. PPARgamma LBD-SRC-2 recruitment; in the data active means activation above about 22%;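 further: 0% = vehicle and 100% = reference agonist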
SRC1 TRFRET art: TR-FRET detection interference compounds, primary screen, artefact control for PPARgamma SRC-1 recruitment agonists, biochemical, TR-FRET emission ratio; TR-FRET detection artefact counter-screen; stronger effect = higher value; 99,000 tested, 0.34% active; TR-FRET ratio at 8 µM; AID 1051, 2008; in the data active means TR-FRET ratio above about 2300
* marks the source's active call; other numbers are inactive results; · = not tested or not shown. Unless noted, no stated cut-off is given here; in the data, active means TR-FRET ratio above about 2000; inactive means the rest.

SMILES	PPARg SRC-3 ag	SRC3 TRFRET art	TR-FRET SRC-2 ct	PPARg SRC1 recr	PPARg SRC2 recr	SRC1 TRFRET art
CC(=O)c1sc(NC(=O)c2ccc(C(C)(C)C)cc2)nc1C	16.6	2151*	1990*	20.4	15.7	2152
O=C1CCC(C(=O)N(Cc2cccs2)C2(C(=O)NC3CCCCC3)CCCCC2)N1 (configuration not stated)	8.1	1673	1402	-3.5	6.5	2103
CCOC(=O)c1c(NC(=O)CSc2nc3ccccc3s2)sc(C(C)=O)c1C	0.2	·	2122*	-1.6	3.1	·
O=c1[nH]n(-c2ccccn2)c(=O)c2ccccc12	-5.8	·	1735	-1.1	-2.1	·
Cc1ccc(OCC(=O)Nc2cc(S(=O)(=O)N3CCCCC3)ccc2C)c([N+](=O)[O-])n1	-2.7	1595	1321	1.1	-6.0	1573
O=C(Nc1ccc([N+](=O)[O-])cc1)/C(=C/c1cccc([N+](=O)[O-])c1)NC(=O)C1CCCCC1	8.4	·	1705	-0.7	24.5*	·
Cc1cc(C)c2cc(C#N)c(N3CCCN(S(=O)(=O)c4ccccc4)CC3)nc2c1	4.2	·	1481	-0.9	2.3	·
COc1cc(/C=C/C(=O)O)cc(S(=O)(=O)NCCCC(=O)O)c1OC	0.8	1502	1428	2.6	7.1	1646
COc1ccc(-c2cc(=O)c3c(OC)c(OC)c(OC)c(OC)c3o2)cc1OC	8.6	1488	1392	5.1	-2.6	2007
Cc1c(C(=O)Nc2ccc(-n3cnnn3)cc2)oc2ccccc12	10.1	·	1999*	4.0	0.6	·
CC(=O)CCc1ccc(OC(=O)c2cccnc2)cc1	0.6	·	1983*	4.5	25.9*	·
CCC(=O)Nc1ccc(C(=O)N/N=C/c2ccc([N+](=O)[O-])cc2)cc1	7.2	1554	1712	11.2	3.7	2345*
CCOC(=O)C(NC(=O)CC)(N1CCc2ccccc2C1)C(F)(F)F (configuration not stated)	11.7	·	1583	-3.8	4.9	·
O=C(CSc1ccc(Br)c2cccc(Cl)c12)Nc1ccc(S(=O)(=O)Nc2nccs2)cc1	11.7	2321*	1982*	30.0*	10.4	2830*
CC(=O)OC(/C(O)=C(\C#N)c1nc2ccccc2[nH]1)c1ccccc1 (configuration not stated)	1.0	·	1516	3.9	15.4	·
CC1Cc2ccccc2N1C(=O)CSc1nnnn1-c1ccc2c(c1)OCCO2 (configuration not stated)	2.9	·	2058*	6.9	17.7	·
CCn1cc(C(=O)NCc2ccc(Cl)cc2)c(=O)c2cc(S(=O)(=O)N3CCOCC3)ccc21	3.4	1598	1485	12.9	-1.8	1726
O=C(c1ccc(Br)cc1)c1sc(N2CCOCC2)nc1-c1ccccc1	10.5	2783*	1756	14.9	14.6	2046
Cc1cccc(N2CCN(C(=O)c3ccncc3)CC2C)c1 (configuration not stated)	1.5	·	1601	0.5	-4.1	·
Cc1cccn2c(=O)c3cc(C(=O)NCCN4CCOCC4)c(=N)n(CCc4ccccc4)c3nc12	27.9*	·	1506	6.7	6.4	·
Cc1nc(N2CCN(S(=O)(=O)c3ccccc3C#N)CC2)c2c(-c3cccs3)csc2n1	-0.7	2725*	1511	-0.3	-0.7	2227
COCCNC(=O)C(c1cccs1)N(C(=O)Cn1nnc2ccccc21)c1ccc(OC)cc1 (configuration not stated)	-3.6	·	1522	0.8	5.0	·
COc1cc(NC(=O)c2cc(Cl)ccc2Cl)ccc1-c1cc2ccccc2oc1=O	3.6	·	2091*	7.6	1.5	·
Cc1cccc(C)c1NC(=S)Nc1c(C)n(C)n(-c2ccccc2)c1=O	-4.9	1560	1391	26.2*	-1.3	1821
CCOCCCNC(=O)/C(C#N)=C/c1cc(OC)c(O)c([N+](=O)[O-])c1	-2.6	1814	1780	6.1	8.3	1839
SMILES	PPARg SRC-3 ag	SRC3 TRFRET art	TR-FRET SRC-2 ct	PPARg SRC1 recr	PPARg SRC2 recr	SRC1 TRFRET art
Fc1ccc(CSc2ncnc3c2oc2ccccc23)cc1	10.4	1683	1720	14.7	10.2	2218
COc1cc(C#N)c(NC(=S)N2CCOCC2)cc1OC	5.9	1717	2021*	17.3	11.8	2063
CNc1oc(-c2ccc(C)cc2)nc1P(=O)(c1ccccc1)c1ccccc1	6.6	·	1569	6.3	5.4	·
CCOc1ccc(C/C(O)=C2\C(=O)CC(C)(C)CC2=NCC(=O)O)cc1OCC	0.2	1383	1476	0.1	-7.1	1735
COc1ccc(/C=N/NC(=O)c2ccc(Br)cc2)c(OC)c1	6.8	1546	1660	10.8	12.3	1927
COC(=O)c1cccc(NC2CC(=O)N(c3ccc(OC)c(OC)c3)C2=O)c1 (configuration not stated)	5.0	1521	1810	18.1	6.0	2727*
CCOc1ccc(/C=N/n2cc(-c3ccccc3)[nH]c2=S)cc1	9.5	1762	1503	23.9*	2.6	1892
O=C(Nc1nc(-c2nc3ccccc3s2)cs1)C1COc2ccccc2O1 (configuration not stated)	9.8	1956	1973*	9.0	17.4	2597*
COc1cc(OC)cc(C(=O)NCC(=O)OCC(=O)c2ccc3c(c2)-c2ccccc2C3)c1	5.3	2602*	2065*	7.7	6.8	2143
O=C(CSc1ncnc2scc(-c3ccccc3)c12)N1CCN(c2ccccc2F)CC1	3.6	2200*	1481	0.6	0.8	1899
C=CC#CC1(O)CC(C)N(C)CC1C (configuration not stated)	0.4	1817	1597	10.3	8.2	1874
OC1(c2ccc(Br)cc2)CN(c2ccccc2)C2=[N+]1CCS2 (configuration not stated)	7.8	2102*	1571	3.7	2.8	1718
COc1cccc(N/C(N)=N/c2nc(CSc3ccccn3)cc(=O)[nH]2)c1	2.6	1524	1675	5.8	1.0	1915
Cc1ccc(C)n1NC(=O)c1cccc(Cl)c1	-7.0	·	1438	-2.8	1.0	·
CN1c2ccsc2/C(=N/Nc2ccccc2)CS1(=O)=O	7.0	1742	2054*	0.2	13.2	2232
COc1ccc(NC(=S)NN(C)C(=S)Nc2ccc(OC)cc2)cc1	6.7	1589	1593	8.7	1.8	1747
Cc1c(N=Cc2nc3ccccc3n2C)c(=O)n(-c2ccccc2)n1C	4.8	·	1578	7.3	2.3	·
COc1cc(-c2nc3ccccn3c2/N=C/c2cccc(OC)c2O)ccc1O	8.0	1752	2175*	7.3	17.2	2128
CSc1nc2sc3c(c2c(=O)[nH]1)CCCC3	2.8	·	1485	0.5	2.8	·
COc1cc2c(cc1NC(=O)CSc1nnc(Cc3cccs3)n1C)oc1ccccc12	-11.1	·	1490	4.8	1.9	·
CCc1ccc(CNCCNCC(C)O)cc1 (configuration not stated)	5.6	·	1507	-5.5	4.5	·
Nc1nc2ccc(N3CCOCC3)cc2s1	7.7	·	1575	24.8*	7.5	·
CCOC(=O)C1=C(N)Oc2c(oc(CO)cc2=O)C1c1ccccc1 (configuration not stated)	-0.5	1542	1511	0.1	1.9	1922
COC(=O)c1ccc(C(=O)OC)c(NC(=O)c2cc3ccccc3o2)c1	-3.7	·	1501	23.6*	3.7	·

From PubChem
